Out of some 96,000 compounds screened, about 20,000 (21%) were called active. Only a sample is shown. A number with no mark means an inactive call.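 How the source made its calls: active means CYP2C19 inhibition above a set limit at 5 µM in the primary screen (cut at about 50% in these data); inactive means the rest.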
Molecular target: Cytochrome P450 2C19 (Homo sapiens) (UniProt P33261)
Experiment: blockers of cytochrome P450 2C19 activity – biochemical, luminescence, ADME assay, primary screen (AID 778);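 further: plate controls were negative control wells for no effect and 2.5 mM tranylcypromine positive control for full effect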
Conditions: CYP2C19 Supersomes, luciferin-H EGE luminescence, 30 min; at 5 µM; active compounds read high

Sequence of Cytochrome P450 2C19 (Homo sapiens) (P33261 whole entry, looked up): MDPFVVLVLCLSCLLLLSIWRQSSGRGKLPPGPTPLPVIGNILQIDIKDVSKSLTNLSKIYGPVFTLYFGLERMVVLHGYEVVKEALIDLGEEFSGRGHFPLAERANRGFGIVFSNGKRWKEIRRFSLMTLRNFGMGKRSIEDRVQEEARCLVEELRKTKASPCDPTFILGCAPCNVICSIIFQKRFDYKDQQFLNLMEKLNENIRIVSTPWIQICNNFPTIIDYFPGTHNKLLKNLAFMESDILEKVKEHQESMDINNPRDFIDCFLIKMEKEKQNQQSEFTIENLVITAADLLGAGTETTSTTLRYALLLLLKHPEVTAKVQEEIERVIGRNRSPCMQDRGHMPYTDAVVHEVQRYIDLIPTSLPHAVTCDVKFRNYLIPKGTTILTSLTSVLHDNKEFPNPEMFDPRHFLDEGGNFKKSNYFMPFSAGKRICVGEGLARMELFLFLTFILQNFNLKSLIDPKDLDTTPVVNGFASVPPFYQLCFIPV

Compound	inhibition
O=C(CCS(=O)(=O)c1cccc2nsnc12)N1CCN(c2ccccc2F)CC1	45.5%
Cc1ccc(S(=O)(=O)NCC(=O)N(CC(=O)NC2CCCCC2)Cc2ccco2)cc1	15.5%
CCCc1cc(=O)[nH]c(SCC(=O)OCc2ccccc2)n1	55% (active)
CSc1nc2ccccc2cc1/C=C(\C#N)c1ccc(Cl)cc1Cl	12.7%
CC1Cc2ccccc2N1CC(=O)Nc1ccc2c(c1)OC(F)(F)O2 (stereo not given)	97.3% (active)
CCSC1=C(C#N)C(=O)n2c1cc1c2CCCC1	10.1%
O=C(Nc1cccn(Cc2c(Cl)cccc2Cl)c1=O)c1ccc(Cl)cc1	79.9% (active)
O=C(Nc1ccncc1)c1cc2ccccc2o1	99.6% (active)
CCOC(=O)N1CCN(C(=O)c2cc3c(-c4ccc(Cl)cc4)nn(C)c3s2)CC1	9.1%
CCOc1cc(S(=O)(=O)NC2CC(C)(C)NC(C)(C)C2)ccc1F	-5.3%
COc1ccc(OC)c2c(N)c(C#N)c(C(F)(F)C(F)(F)F)nc12	-11.1%
CC(C)c1nc(-c2ccccn2)no1	-3.1%
FC(F)(F)c1cccc(Nc2ncnc3ccccc23)c1	44.1%
COc1cccc(C(=O)Nc2ccc(NC(=O)c3ccco3)cn2)c1	38.7%
Cc1cc(=O)oc2cc(NC(=O)C3CC(=O)N(Cc4ccccc4)C3)ccc12 (stereo not given)	52.5% (active)
COc1ccc(NC(=O)CSc2nc(N)c(-c3ccccc3)c(=O)[nH]2)cc1	2%
Fc1ccc(CSc2nnc(-c3cc4c(s3)-c3ccccc3CC4)o2)cc1	31.9%
O=C(O)CCC(=O)NCc1ccc(C(=O)O)cc1	3.2%

Compound	inhibition
O=C(CSCc1ccc([N+](=O)[O-])cc1)NCCSCc1ccccc1	21.3%
CCN1CCN(CCCCOc2ccccc2F)CC1	2.6%
CC1CC(c2ccccc2)n2nc(NC(=O)c3cccs3)nc2N1 (stereo not given)	7.3%
NC(=O)C1(N2CCCCC2)CCN(C(=S)Nc2ccc(Cl)cc2)CC1	70.7% (active)
COc1ccc(/C(O)=C2\C(=O)C(=O)N(Cc3ccco3)C2c2ccc(OC)cc2OC)cc1 (stereo not given)	3.4%
O=C(NCCCN1CCCCC1)c1ccc2c(c1)NC(=O)C(N1CCOCC1)S2 (stereo not given)	-20.4%
Cc1occc1C(=O)Nc1cccc(Cn2cccn2)c1	57% (active)
Cc1ccc(S(=O)(=O)N2CCC(C(=O)NCC3CCCO3)CC2)cc1 (stereo not given)	6.5%
O=S1(=O)CCN(Cc2ccccc2Cl)CC1	35.5%
NC(=O)C1CCN(C2OC(=O)c3ccccc32)CC1 (stereo not given)	-2%
CNC(=O)c1nnc(Cc2ccc(Cl)cc2)o1	45.2%
COc1ccccc1NC(=O)CSc1nc2sc(C)c(C)c2c(=O)n1Cc1ccco1	92.9% (active)
CC1=Nn2c(nnc2-c2ccccc2)SC1	-2%
C=CCn1c(CSc2nc3ccccc3s2)nnc1SCC(=O)NCc1ccco1	24.8%
CN(C)/C=C1/Nc2ccccc2C1=O	14.3%
Cc1nnc(NC(=O)CSc2nc(C3CCCCC3)nc3ccccc23)s1	-1.4%
O=[N+]([O-])c1ccc(NCCCN2CCOCC2)c(Cl)c1	52% (active)

— PubChem BioAssay AID778 (Sanford-Burnham Center for Chemical Genomics, 2007)
